Bioassay records deposited in PubChem BioAssay by ICCB-Longwood Screening Facility, Harvard Medical School.
Compounds with a hit are over-represented: about 1.5% of the library has one in this group of screens.
PV pol inh: inhibitors of poliovirus RNA polymerase binding and polymerization; % elongation, % (compound at 16.7 µg/mL); 0.66% of 150,000 active; P03300; poliovirus polymerase elongation, fluorescence polarization; stronger effect = lower value; in the data active = % elongation below about 90%
Mtb MenB inh: inhibitors of Mycobacterium tuberculosis MenB enzyme. MenB enzyme assay, absorbance read-out. inhibition, % (no concentration beside the values). 0.43% of 100,000 active; in the data active = inhibition above about 21%, passing the limit was not always enough
MbtI inh: MbtI salicylate synthase inhibition. P9WFX0. purified MbtI enzyme, fluorescence intensity read-out. inhibition, % (test concentration not listed). 0.89% of 100,000 active. AID 493033; in the data active = inhibition mostly above about 56%, no sharp cut-off; inactive = mostly below about 77%
Target sequence (P9WFX0 whole entry, looked up): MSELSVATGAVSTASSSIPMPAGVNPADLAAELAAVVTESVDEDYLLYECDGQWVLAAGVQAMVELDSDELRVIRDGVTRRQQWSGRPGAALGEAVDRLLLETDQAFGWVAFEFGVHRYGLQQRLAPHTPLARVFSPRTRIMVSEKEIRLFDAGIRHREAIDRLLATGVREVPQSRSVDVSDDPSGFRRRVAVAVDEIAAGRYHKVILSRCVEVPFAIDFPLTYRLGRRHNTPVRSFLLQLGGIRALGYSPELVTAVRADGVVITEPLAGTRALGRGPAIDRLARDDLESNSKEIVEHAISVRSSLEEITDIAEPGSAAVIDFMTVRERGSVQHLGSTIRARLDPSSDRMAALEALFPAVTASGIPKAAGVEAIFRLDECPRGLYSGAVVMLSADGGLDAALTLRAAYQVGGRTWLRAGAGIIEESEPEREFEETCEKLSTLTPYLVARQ
Each line names hits and unclear results; the compound was inactive in the other large screens.

Cc1ccc(SCC(=O)NN)cc1	none
CCN(CC)C(=S)Nc1ccc(Cl)c(Cl)c1	none
Cn1cnnc1SCc1ccc(C(=O)n2ncc(C#N)c2N)cc1	PV pol inh 88.0
c1ccc(CSc2ncccn2)cc1	MbtI inh 60
Cc1ccc(/C=C2\C(=O)ON=C2c2ccccc2)o1	none
Cc1ccc(NC(=O)CN2C(=O)C(c3ccc(C(C)(C)C)cc3)=NC2(C)C)cc1	PV pol inh 32 (no result: Mtb MenB inh, MbtI inh)
CC(=O)N1CCCCC1c1cccnc1.O=[N+]([O-])O.[Ag] (stereo unspecified)	PV pol inh 60 (no result: MbtI inh)
Cc1ccc(NC(=O)c2cc3c(Cl)nc4ccc(C)cc4c3s2)c(Cl)c1	PV pol inh 63 (no result: Mtb MenB inh, MbtI inh)
Cc1nc2c3ccccc3nc(NNC(=O)CCC(=O)N3CCN(c4ccccc4F)CC3)n2n1	none (no result: Mtb MenB inh, MbtI inh)
COc1ccccc1-c1cc(C(=O)Nc2sc3c(c2C#N)CCCC3)no1	PV pol inh 82.0 (no result: Mtb MenB inh, MbtI inh)
Cc1ccc(-c2c(CN3CCN(c4cccc(C(F)(F)F)c4)CC3)csc2C)cc1	PV pol inh 89.0 (no result: Mtb MenB inh, MbtI inh)
CSc1ccc(C2CC(=O)N3CN(C)CSC3=C2C#N)cc1 (stereo unspecified)	MbtI inh 92.3
CCCN1C(=O)CC(=O)N=C1SCC(=O)c1cc(C)n(-c2ccc(F)cc2)c1C	none
CC1(C)CC(=O)C2=C(C1)N=C1c3ccccc3C(=O)C1C2c1ccc(O)c(O)c1 (stereo unspecified)	MbtI inh 85 (no result: PV pol inh, Mtb MenB inh)
CCOc1ccc(CCNC(=O)C2CCN(S(=O)(=O)c3cccc4nonc34)CC2)cc1OCC	none
Cc1cc(C)n(C(=O)C(C)NC(=O)c2ccccc2)n1 (stereo unspecified)	Mtb MenB inh 23 (no result: MbtI inh)
CCOc1ccc(OCC)c(NC(=O)c2ccc3c(c2)N(Cc2ccccc2)C(=O)CS3=O)c1 (stereo unspecified)	none
CCCC(C)C(=O)Nc1nnc(C(C)C)s1 (stereo unspecified)	none (no result: MbtI inh)
CCCNS(=O)(=O)c1c[nH]c(C(=O)OC)c1	none
O=S(=O)(NN1CCOCC1)c1ccc2ccccc2c1	none
COc1ccc(NC(=O)c2cc(=O)[nH]c3ccccc23)cc1	none
CC(Sc1nnc(N)s1)C(=O)NC(C)C1CC2CCC1C2 (stereo unspecified)	none
CCC(CC)NC(=O)CSc1ccccc1	none
CC1CC(C)CN(CCC(=O)Nc2ccccc2F)C1 (stereo unspecified)	none
Cc1ccc(C)c(C(=O)NCC(C)C)c1	none
Cc1ccc(C(=O)CC2(O)C(=O)N(CCc3ccccc3)c3ccc(Cl)cc32)cc1 (stereo unspecified)	none (no result: Mtb MenB inh, MbtI inh)
CN(C)S(=O)(=O)c1cccc(C(=O)O)c1	none
O=C(O)C1CCCN(C(=O)c2ccccc2)C1 (stereo unspecified)	none (no result: PV pol inh, Mtb MenB inh)
c1ccc(COC(CN2CCCC2)CN2CCCC2)cc1	none (no result: MbtI inh)
C=CCOc1ccc(CNn2cn[nH]c2=S)cc1	none
O=C1Nc2ccccc2C(O)(C(=O)NCc2ccccc2)N1c1ccccc1 (stereo unspecified)	none
CCO/C=C1/C(=O)N(c2ccc(Cl)cn2)C(=O)c2ccccc21	PV pol inh 85.0
C1CCC2(CC1)C1=C(CCCC1)Nc1nnnn12	Mtb MenB inh 32.3
COC(=O)c1c(NC(=O)C2CCCC2)sc2c1CCCC2	PV pol inh 82 (no result: MbtI inh)
CCC(C(=O)c1ccccc1)n1nc(-c2cccs2)ccc1=O (stereo unspecified)	none
CCn1cnc2sc3c(c2c1=O)CCCC3	none
O=C(O)CNC(=O)c1ccc(CO)cc1	none
C=CCn1c(COc2ccccc2)n[nH]c1=S	none (no result: MbtI inh)
COCCn1c(C)cc(/C=N/n2c(Cc3cccc4ccccc34)n[nH]c2=S)c1C	MbtI inh 73.2
O=C1N/C(=C/c2ccco2)C(=O)N1c1cccc(Cl)c1	none
N#Cc1cc(C(=O)c2ccccc2O)cn2c(=O)c3ccccc3nc12	none
Cc1ccccc1NC(=O)c1c(NC(=O)C(C)Oc2cccc(Cl)c2)sc2c1CCCC2 (stereo unspecified)	PV pol inh 87 (no result: Mtb MenB inh, MbtI inh)
CCN(CC)C(=O)C1CCCN(Cc2cc(Br)c(O)c(OC)c2)C1 (stereo unspecified)	none
O=C(NC1CCCCC1)Oc1cc2oc(=O)sc2cc1Cl	none
CCN(CC)C(=S)Nc1ccc2oc(N(C)C)nc2c1	PV pol inh 90.0 (no result: MbtI inh)
COc1ccc(N2C(=O)/C(=C\c3ccco3)N=C2SCC(=O)c2cc(C)n(C)c2C)cc1Cl	none
CC(C)Cn1c(NC(=O)Nc2ccccc2F)c2ccccc2nc1=O	none
CCOc1ccc(NC(=S)NCCCn2ccnc2)cc1	none
O=C(OCn1nnc2ccccc2c1=O)C1COc2ccccc2O1 (stereo unspecified)	MbtI inh 58.3
O=C1NC(C2CC=CCC2)Nc2ccccc21 (stereo unspecified)	none
Cc1nnc2sc(-c3cccc(NC(=O)c4cccc(F)c4)c3)nn12	none
CN(C)C(=S)Nc1nc2ccccc2s1	MbtI inh 71.3
CCn1c(O)c(N=NC(=O)Nc2ccc(Cl)c(Cl)c2)c2ccccc21	none
O=C1Cc2ccccc2C(=O)N1CCc1ccccc1	none
Cc1ccc(S(=O)(=O)Nc2cc(Sc3ncn[nH]3)c(O)cc2C)cc1	MbtI inh 54
COc1cc2cc3c4cc(OC)c(OC)cc4cc[n+]3c(C)c2cc1OC	PV pol inh 88
Cn1c(=NC(=O)Cc2csc(-c3cccnc3)n2)sc2ccccc21	none
CCc1ccc(C2CC(=O)N3CN(c4ccccc4)CSC3=C2C#N)cc1 (stereo unspecified)	none
O=c1[nH]c(=O)n(-c2ccccc2)c(O)c1C=NCCO	none
COc1cc(SC)ccc1C(=O)N(C)C1CCN(C)CC1	PV pol inh -3.0
